Autofluor counter: counter-screen for toxin protease inhibitors: compound fluorescence. compound autofluorescence counterscreen, microsphere flow cytometry; active compounds read high. actives 3.1% (n = 360,000). fluorescence intensity (concentration not given with the values). AID 624483; in the data active means fluorescence intensity above about 16000; inconclusive means no clear call, values can overlap the other calls
BoNT F protease: BoNT F light chain protease inhibition; inhibition, % at 10 µM; actives 0.22% (n = 360,000); Multiplex microsphere protease cleavage assay, flow cytometry; AID 588497; in the data active means inhibition above about 35%, passing the limit was not always enough; inconclusive means no clear call, values can overlap the other calls
Anthrax LF prot: anthrax lethal factor protease inhibition; actives 0.12% (n = 360,000); P15917; multiplex microsphere protease cleavage assay, LF; inhibition, % at 10 µM
DUSP3 inh: DUSP3 (human) phosphatase inhibition. P51452. recombinant VHR phosphatase, pNPP absorbance. inhibition, % at 13.3 µM. actives 0.52% (n = 290,000). AID 1654; in the data active means inhibition above about 50%
Target sequence (P51452 whole entry, looked up): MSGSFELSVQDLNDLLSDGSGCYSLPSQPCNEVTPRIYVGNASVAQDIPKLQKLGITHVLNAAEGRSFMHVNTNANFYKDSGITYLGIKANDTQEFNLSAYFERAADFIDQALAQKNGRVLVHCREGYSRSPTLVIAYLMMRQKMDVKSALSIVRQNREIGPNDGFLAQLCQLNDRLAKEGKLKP
MazF activator: MazEF (E. coli) toxin RNase activation. FAM/BHQ RNA-DNA oligo cleavage fluorescence, 5 h. AID 504720. actives 0.32% (n = 350,000). P0AE70. activation, % at 20 µM; in the data active means activation above about 50%
Target sequence (P0AE70 whole entry, looked up): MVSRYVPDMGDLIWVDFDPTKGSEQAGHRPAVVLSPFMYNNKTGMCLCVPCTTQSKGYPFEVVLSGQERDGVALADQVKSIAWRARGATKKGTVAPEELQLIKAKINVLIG
BoNT A protease: blocks Botulinum neurotoxin A light chain protease | multiplex microsphere protease substrate cleavage, flow cytometry | inhibition, % at 10 µM | actives 0.17% (n = 360,000)
Large screens that a line does not name were inactive. The list is not random: actives were taken first. Their share in the collection is about 4.1%. Unless noted, no stated cut-off is given here; in the data, active means inhibition above about 30%; inconclusive means no clear call, values can overlap the other calls; inactive means below that.

Fc1ccccc1-n1c(-c2ccc3ccccc3n2)n[nH]c1=S	DUSP3 inh 53
COc1ccccc1CN1CCCCC1c1cccnc1 (stereo not drawn)	Autofluor counter 22672
Cc1ccc(OCC(=O)NNC(=O)CCC(=O)NCc2ccccc2)cc1	Autofluor counter 22071
CC1CCN(C(=O)CSc2nc3ccccc3s2)CC1	Autofluor counter 23396
CCNS(=O)(=O)c1ccc(NS(C)(=O)=O)cc1	none
O=C(CNC(=O)C(c1ccccc1)c1ccccc1)N/N=C/c1cccnc1	none
Nc1ncnc2c1ncn2[C@@H]1O[C@H](CNCc2cccc(C#Cc3ccccc3)c2)[C@@H](O)[C@H]1O	none (no result: DUSP3 inh)
COc1cc(/C=C/C(=O)/C=C(O)/C=C/c2ccc(O)c(OC)c2)ccc1O	BoNT A protease 32.1 (no result: DUSP3 inh)
Cc1ccc(NC(=O)CSc2nc(-c3ccco3)cc(C(F)(F)F)n2)cc1C	Autofluor counter 17763
O=C(Cn1ncc2ccccc2c1=O)Nc1cccc(C(F)(F)F)c1	none (no result: DUSP3 inh)
OC(COC1CCCCC1)CN1CCCCC1 (stereo not drawn)	DUSP3 inh 56
COc1ccc(-c2noc(CN3CCCCC3)n2)cc1OC	Autofluor counter 21443
COc1cc2c(cc1OC)C(C)N(C(=O)c1sccc1C)CC2 (stereo not drawn)	DUSP3 inh 52
O=C(C1Cc2ccccc2CN1S(=O)(=O)c1cccs1)N1CCCCC1 (stereo not drawn)	Autofluor counter 25075
O=C(C1CCC(CNS(=O)(=O)c2cccc3cccnc23)CC1)N1CCc2ccccc21 (stereo not drawn)	DUSP3 inh 54
Cc1ccnc(N2CCC(C(=O)Nc3nnc(C)s3)CC2)n1	Autofluor counter inconclusive
CCNc1nc(NC(C)C)nc(NS(=O)(=O)c2ccc(Cl)cc2)n1	Autofluor counter 22725
CCCCCC(=O)Nc1c(-c2cccs2)c(=O)c2ccccc2n1C	Autofluor counter 16847
Cc1onc(-c2ccccc2Cl)c1C(=O)N1C=CC(C(F)(F)Cl)=NCC1	Autofluor counter 22372
O=C(CN(Cc1ccco1)C(=O)c1ccc(F)cc1F)Nc1ccccc1C(F)(F)F	none (no result: DUSP3 inh)
Cc1csc(N/N=C/c2ccc(O)c([N+](=O)[O-])c2)n1	Autofluor counter 22477
CC(C)(C)NC(=O)CN(Cc1ccco1)C(=O)CCC(=O)Nc1nccs1	none
Cc1[nH]n(-c2ccccc2)c(=O)c1C=Nc1ccc2[nH]c(=O)[nH]c2c1	MazF activator 90
O=C(Nc1ccc(S(=O)(=O)Nc2ncccn2)cc1)C12CC3CC(CC(Cl)(C3)C1)C2	none (no result: DUSP3 inh)
C/C(=N/NC(=O)CNc1ccc(C)cc1)c1ccc(Br)s1	Autofluor counter 19958
COC(=O)c1ccccc1NC(=O)C1CC(c2ccc(F)cc2)=NO1 (stereo not drawn)	Autofluor counter 16511
O=C(Nn1c(O)c(C=C2N=c3ccccc3=N2)sc1=S)c1cccc(Cl)c1	BoNT F protease 55, Anthrax LF prot 56, BoNT A protease 55
C=CCn1c(SCC(=O)NCc2ccccc2)nnc1-c1ccccc1O	none
Cc1ccc(CN2C3CCCC2CC(NC(=O)c2ccc(F)cc2)C3)cc1 (stereo not drawn)	none
COc1ccc(Cl)cc1NC(=O)C1CCN(C(=O)Nc2ccccc2)CC1	none (no result: DUSP3 inh)
COc1ccc(N2CC2c2ccncc2)cc1 (stereo not drawn)	none
O=C(N/N=C\c1c(O)ccc2ccccc12)c1ccc(O)cc1	BoNT F protease inconclusive
Cc1ccc(NC(=O)CS(=O)CC(=O)NC(C)CCc2ccco2)cc1Cl (stereo not drawn)	Autofluor counter 23396
Cc1csc(=O)n1CC(=O)OCC(=O)c1c(N)n(CC(C)C)c(=O)n(C)c1=O	none (no result: DUSP3 inh)
CC(=O)OC1CC(C)N(C(=O)c2ccccc2)c2ccc(C)cc21 (stereo not drawn)	Autofluor counter 25080
Cc1cc(NC(=O)/C(C#N)=C/c2ccc(-c3ccc(SC(F)F)cc3)o2)n(-c2ccccc2)n1	MazF activator 405
Nc1ccc(-c2c3ccc(=O)cc-3oc3cc(O)ccc23)cc1C(=O)O	BoNT F protease inconclusive, Anthrax LF prot 128 (no result: MazF activator)
COc1cc(/C=C2\C(=N)N3N=C(S(C)(=O)=O)SC3=NC2=O)cc(OC)c1OCCOc1ccccc1C	BoNT F protease inconclusive
O=C(CN1C(=O)c2ccccc2C1=O)Oc1ccc(F)cc1	none (no result: Autofluor counter, BoNT F protease, Anthrax LF prot, MazF activator, BoNT A protease)
Cn1c(=O)c2c(ncn2CCN(CCO)Cc2ccccc2)n(C)c1=O	Autofluor counter 20125
Cc1cc(Br)ccc1OCC(=O)N(Cc1nc(-c2ccccc2)no1)C(C)C	Autofluor counter 20443
CN(Cc1ccccc1)C(=O)[C@@H]1CCCN1C(=O)[C@@H]1CCCN1C(=O)c1ccc(Cl)cc1	none (no result: DUSP3 inh, MazF activator)
CCCS(=O)(=O)N1CCCC(c2nc(-c3ccc(OC)cc3)no2)C1 (stereo not drawn)	none
O=C(Nc1ccc(C2CCCCC2)cc1)C1CCCN(c2ncccn2)C1 (stereo not drawn)	Autofluor counter 22140, BoNT A protease inconclusive
COc1ccc2c(CC(=O)Nc3nccs3)coc2c1	none
Cc1cc(C)cc(OCc2nnc(SCC(=O)c3ccccc3)o2)c1	Autofluor counter 19614, BoNT A protease inconclusive
C/C(=C\C(=O)O)C(=O)Nc1nccs1	BoNT F protease inconclusive
O=C(COC(=O)c1ccccc1NS(=O)(=O)c1cccs1)NC1CCCCC1	BoNT F protease 45
CCN(C(=O)COC(=O)c1oc2ccc(OC)cc2c1C)C1CCS(=O)(=O)C1 (stereo not drawn)	none (no result: DUSP3 inh)
COc1cc(C)c(Br)cc1S(=O)(=O)NCc1ccncc1	none
COC(=O)C1CN(C(=O)COc2cc(C)cc(C)c2)c2ccccc2O1 (stereo not drawn)	none
O=c1oc(/C=C/c2ccc([N+](=O)[O-])s2)nc2ccccc12	BoNT F protease inconclusive, MazF activator 183
Cc1ccc(S(=O)(=O)NC(=O)C2(C)CCN2C(=O)C2(c3ccc(Cl)cc3)CCC2)nc1 (stereo not drawn)	none (no result: DUSP3 inh, MazF activator)
COc1ccccc1NC(=O)CSc1nncn1-c1ccccc1	BoNT F protease inconclusive
CCCCn1c(N)c(Sc2ccccc2)c(=O)[nH]c1=O	Autofluor counter 25818
O=C(CCCn1c(=S)[nH]c2cc3c(cc2c1=O)OCO3)N1CCN(c2ccccn2)CC1	Autofluor counter 19027, BoNT A protease inconclusive
COc1ccc(NC(=O)NNC(=O)c2cc3occc3n2C)c(OC)c1	DUSP3 inh 51
O=c1[nH]c(SCc2ccc(OC(F)(F)F)cc2)nc2c1CCC2	none (no result: DUSP3 inh, MazF activator)
CCN1CCN(c2ccc(S(=O)(=O)N3CCCCC3)cc2NC(=O)c2ccc([N+](=O)[O-])s2)CC1	none (no result: DUSP3 inh)
CC(C)(C)c1ccc(C(=O)CC(=O)c2cc(Cl)ccc2O)cc1	Autofluor counter 21100
Cn1c(=O)c2c(ncn2CCOC(=O)C(C)(C)Oc2ccc(Cl)cc2)n(C)c1=O	none (no result: DUSP3 inh)
O=C(Cn1nnc2ccccc2c1=O)NCCc1ccc(F)cc1	none (no result: Autofluor counter, BoNT F protease, Anthrax LF prot, MazF activator, BoNT A protease)
Oc1ccc2ccccc2c1C=Nc1cc(C(F)(F)F)ccc1N1CCCC1	MazF activator active
O=C(CN1c2cccc3cccc(c23)S1(=O)=O)N1CCOCC1	Autofluor counter 16664

Screening results from PubChem BioAssay.
